# Measured values reported in the supplement of paper PMC3724861.
# The sample as a whole holds a higher share of hits than the screen did. The true hit rate is not given.
# System: T1, Caupolican (Caup) homeodomain DNA-binding domain
# T1 sequence: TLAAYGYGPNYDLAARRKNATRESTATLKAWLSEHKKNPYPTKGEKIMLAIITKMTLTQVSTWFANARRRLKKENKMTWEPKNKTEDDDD
# Assay: PBM E-score (8-mer, recovered from the published 9-mer minima) (E-score (dimensionless, -0.5 to 0.5)); Drosophila protein; higher = stronger relative binding preference, active = 0.31 or more
# Summary of the method: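 Caup's homeodomain DNA-binding domain (residues 214-303) was produced by in vitro transcription and translation and applied at 100 nM to custom-designed protein binding microarrays. Each value is an enrichment score giving relative binding preference for a short DNA word; higher means stronger. Published 9-mer scores were the minimum of their two constituent 8-mer scores, and the 8-mer values were recovered from those minima. A cutoff of 0.31 marks candidate binding sequences.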
row,Sequence,PBM E-score
1,AGTGTCAC,0.13 (inactive)
2,CCAGTTCC,-0.2 (inactive)
3,GGCAAGCA,-0.119 (inactive)
4,AACATGTG,0.402 (active)
5,GACCTCTA,-0.142 (inactive)
6,ATGTTAGC,0.314 (active)
7,ACAGTTCA,0.0978 (inactive)
8,ACTGACAG,0.0804 (inactive)
9,ATAACAGA,0.171 (inactive)
10,CCATGTCC,0.292 (inactive)
11,CTGTGCGA,-0.0551 (inactive)
12,CTGTTAGC,-0.0813 (inactive)
13,GTACATTA,0.322 (active)
14,AGGTACAA,0.345 (active)
15,AATGCATA,0.0394 (inactive)
16,ATAGCTTC,-0.0833 (inactive)
17,ATTTGACC,-0.0206 (inactive)
18,GTCTTGAA,0.0106 (inactive)
19,CCATACAC,0.105 (inactive)
20,CGCAATAC,0.0451 (inactive)
21,GGTTGTAA,0.333 (active)
22,GTGACATA,0.312 (active)
23,AGCACATA,0.0614 (inactive)
24,CAATTACA,0.334 (active)
25,CCAAGTAA,0.0669 (inactive)
26,GCCTTGCA,-0.0717 (inactive)

row,Sequence,PBM E-score
1,ACTGTAAA,0.154 (inactive)
2,CAGCTACG,-0.101 (inactive)
3,GAAACATA,0.258 (inactive)
4,AATGTCGG,0.119 (inactive)
5,CATGTTCC,0.409 (active)
6,ATCAACAG,0.109 (inactive)
7,AATTAAAA,0.0931 (inactive)
8,AAATTACT,0.124 (inactive)
9,ATGTCAGG,0.209 (inactive)
10,AACAAAGA,0.0783 (inactive)
11,AACAACAT,0.409 (active)
12,CGCTCAGC,-0.138 (inactive)
13,CCTCTACG,-0.0999 (inactive)
14,CACCGAAC,0.0165 (inactive)
15,TATTACAA,0.341 (active)
16,CGTTGTAG,0.154 (inactive)
17,TTTACAAA,0.245 (inactive)
18,CTTGTAGA,0.248 (inactive)
19,AATGTCGA,0.212 (inactive)
20,CACGTAAG,0.0839 (inactive)
21,CGACCGCA,-0.144 (inactive)
22,CAGGTACG,-0.00719 (inactive)
23,GAACTACA,0.314 (active)
24,CATGTACG,0.409 (active)
25,ACATATAA,0.35 (active)
26,CATTACAG,0.226 (inactive)

row,Sequence,PBM E-score
1,GACAACTC,0.191 (inactive)
2,ATCACATA,0.239 (inactive)
3,AAGTGGCT,-0.132 (inactive)
4,ACATACAG,0.247 (inactive)
5,AACCTATT,0.0185 (inactive)
6,GTACATCA,0.383 (active)
7,GCTCCTCA,-0.234 (inactive)
8,AGACATAA,0.217 (inactive)
9,GATGGGGC,-0.192 (inactive)
10,ATGTTGTC,0.424 (active)
11,AATTGAGT,0.131 (inactive)
12,AAACACGT,0.312 (active)
13,TCTACACA,0.157 (inactive)
14,GGCCGCGA,-0.26 (inactive)
15,AAGATGGC,-0.0976 (inactive)
16,ATGCCTCA,-0.045 (inactive)
17,AACACACG,0.248 (inactive)
18,CGTGTATC,0.258 (inactive)
19,ACTCTCGC,-0.115 (inactive)
20,CGCCTAAA,-0.117 (inactive)
21,CTGTTTAA,0.111 (inactive)
22,CCCCAGCG,-0.312 (inactive)
23,ATTACAAG,≥ 0.427 (active)
24,CGAATCTC,0.0162 (inactive)
25,CACACGGG,-0.0095 (inactive)
26,CATGTCTC,0.314 (active)

row,Sequence,PBM E-score
1,ACCCGATC,-0.0489 (inactive)
2,ATACACGA,0.33 (active)
3,AGACCCCT,-0.143 (inactive)
4,ATTGTCAA,0.183 (inactive)
5,ATGTCGCC,0.208 (inactive)
6,ATGTCACC,0.279 (inactive)
7,ATGTATAG,0.276 (inactive)
8,ACGAGTGC,0.0719 (inactive)
9,ATTTTACA,0.305 (inactive)
10,ACAAGTAG,0.351 (active)
11,GTAGTTCA,0.136 (inactive)
12,CGTGTTAG,0.285 (inactive)
13,ATTGTTCG,0.213 (inactive)
14,CGTGTCGA,0.281 (inactive)
15,ATTAACAC,0.326 (active)
16,CCGCAGCC,-0.25 (inactive)
17,GTTATACA,0.329 (active)
18,CCGATAAC,0.0305 (inactive)
19,GACGTGAA,-0.0186 (inactive)
20,CTACACGA,0.295 (inactive)
21,CACAAGAC,0.0913 (inactive)
22,ACAAGTTC,0.233 (inactive)
23,CCCATGTC,0.309 (inactive)
24,GAATAGTC,-0.00141 (inactive)
25,CAATTGTA,0.193 (inactive)
26,ATGTTTGA,0.327 (active)

row,Sequence,PBM E-score
1,AGCGAGGG,-0.182 (inactive)
2,ATACAAGC,0.316 (active)
3,AACCATGC,0.0352 (inactive)
4,CTTGTTAA,0.327 (active)
5,CTTGGTAA,0.0467 (inactive)
6,AATGTTAG,0.253 (inactive)
7,ATACATTG,0.261 (inactive)
8,CCATGGAC,-0.0492 (inactive)
9,CCATCAGA,-0.105 (inactive)
10,TGAGGGCA,-0.108 (inactive)
11,CGTTGTTA,0.305 (inactive)
12,CCATAGCA,0.0725 (inactive)
13,TATGTACA,0.427 (active)
14,ATGGTTGG,-0.0636 (inactive)
15,ATAACATC,0.318 (active)
16,AAATACAG,0.132 (inactive)
17,CACGTGAA,0.00852 (inactive)
18,CCTATGTC,0.176 (inactive)
19,CAAACACC,0.126 (inactive)
20,AGTGTTTA,0.176 (inactive)
21,CCCTGTCG,-0.0227 (inactive)
22,CTGTTATC,0.103 (inactive)
23,ACCTAGAA,0.08 (inactive)
24,ACATGTGC,0.351 (active)
25,AACCAACT,0.143 (inactive)
26,AAGTCAGG,-0.109 (inactive)

row,Sequence,PBM E-score
1,TAACACGA,0.323 (active)
2,CTGGTACC,0.0519 (inactive)
3,AAATGTAC,0.279 (inactive)
4,CCATGTAC,0.411 (active)
5,ATGCTGAC,0.119 (inactive)
6,GCAACACA,0.144 (inactive)
7,TAACACAA,0.319 (active)
8,GGATCCCA,-0.0305 (inactive)
9,ATGTTATG,0.338 (active)
10,CCATGATC,0.0355 (inactive)
11,CTGTAGTC,0.0608 (inactive)
12,ACATCACA,0.334 (active)
13,AGATGGTG,-0.0838 (inactive)
14,AGGATGGA,-0.124 (inactive)
15,CATACCGC,-0.0667 (inactive)
16,ACTTCGAT,0.0903 (inactive)
17,CCAGAGAG,-0.172 (inactive)
18,TATACACA,0.289 (inactive)
19,ACGATGTC,0.261 (inactive)
20,GCATGAAC,0.104 (inactive)
21,AAACATAT,0.325 (active)
22,GCAACAAA,0.15 (inactive)
23,TGACAAAA,0.186 (inactive)
